# Calls of active or inactive are those of the source.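 How the source made its calls: active means relative FRET score above 0.01, or acceptor fluorescence over 30% below the sample-well median; inactive means the rest.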
# Biological target: Protein Rev (Human immunodeficiency virus type 1 group M subtype B (isolate WMJ22)) (UniProt P05866)
# Assay: HIV-1 Rev-RRE binding inhibitors, retest, confirmation, biochemical, FRET, acceptor and relative FRET calls (AID 837);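 further: relative FRET combines rise in Cy5 acceptor with fall in fluorescein donor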
# Settings: Fl-Rev peptide / Cy5-RRE RNA FRET, 1536-well; at 8 µM
# Sequence of Protein Rev (Human immunodeficiency virus type 1 group M subtype B (isolate WMJ22)) (P05866 whole entry, looked up): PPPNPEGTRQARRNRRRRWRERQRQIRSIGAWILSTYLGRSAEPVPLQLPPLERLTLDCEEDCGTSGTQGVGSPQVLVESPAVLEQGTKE
row,Compound,outcome
1,OC(COc1ccc(C2C=CCC2)cc1)CN1CCCCC1 (stereo not given),inactive
2,Nc1nc(CN2CCCCCC2)nc(Nc2ccc(F)cc2)n1,inactive
3,CC(C)(C)CC(C)(C)NCC(O)COc1c(F)cc(Br)cc1F (stereo not given),inactive
4,NCCCCCc1nnc(SCc2ccccc2Cl)o1,inactive
5,CC(C)CN=c1cc(-c2ccccc2)oc2ccc(Cl)cc12,active
6,CCCCOC(=O)Cn1c(=N)n(CCN(CC)CC)c2ccccc21,inactive
7,CCOC(=O)Cn1c(=N)n(CCOc2ccc(OC)cc2)c2ccccc21,inactive
8,CCN(N=Nc1cccc([N+](=O)[O-])c1)c1cccc([N+](=O)[O-])c1,inactive
9,Cc1cccc(NC2=NC3(CCCCC3)N=C(N)N2)c1C,inactive
10,CN1CCc2c(sc3c2C(=O)NC(c2cn(Cc4ccccc4)c4ccccc24)N3)C1 (stereo not given),inactive
11,COc1cccc(OC)c1-c1nn2c(-c3cc(-c4ccccc4)n[nH]3)nnc2s1,active
12,COc1ccc(CN(C)C2CCCCC2)c(C)c1C,inactive
13,CN=C1c2c(-c3ccccc3)c3cc(OC)ccc3n2CCN1C,inactive
14,CCN(CC)CCCNC(=O)c1cc(-c2ccc(Cl)c(Cl)c2)on1,inactive
15,CCOc1cc(CNCCCN2CCOCC2)ccc1OCC(=O)Nc1cccc2ccccc12,inactive
16,COc1ccc(C2N=C(N)N=C(N)N2c2ccc(C)cc2)cc1 (stereo not given),active
17,OC(CNC1CCCC1)COc1c(F)cc(Br)cc1F (stereo not given),inactive
18,COC(CNc1cc(=O)oc2ccccc12)OC,inactive
19,C=CCn1cc(-c2ccccc2)cc(C#N)c1=O,inactive
20,CC(=Nc1ccc(C)cc1)c1sc2ccccc2c1O,inactive

row,Compound,outcome
1,Cc1ccc(C(=O)NNC(=O)CSc2nnc3c(n2)[nH]c2ccc(F)cc23)cc1,active; quenches the donor
2,CCCCN1CCc2c1nc1ccc(Br)cc1c2N,inactive
3,Cc1cc(C)cc(NC2=NC3(CCCCC3)N=C(N)N2)c1,inactive
4,Cn1nc(SCC(=O)O)sc1=S,inactive
5,CCC1=NNc2cccc3c(OC)ccc1c23,inactive
6,COc1ccc(C(=O)c2coc3ccc(O)c(CN4CCCC4)c23)cc1,inactive
7,CCCn1c(=N)c(C(=O)NCc2ccc3c(c2)OCO3)cc2c(=O)n3cccc(C)c3nc21,inactive
8,CCCCOc1ccc(CSC(=N)N)cc1[N+](=O)[O-],inactive
9,C=CCNCCCCOc1c(Cl)cc(C)cc1Br,inactive
10,CC(C)OC(=O)c1c2nc3ccccc3nc2n2c1[nH]c(=O)c1ccccc12,inactive
11,CC1CC(C)CN(Cc2nc(N)nc(Nc3ccccc3)n2)C1 (stereo not given),inactive
12,CN1/C(=C\C=Nc2ccc3ccccc3c2)C(C)(C)c2ccccc21,inactive
13,Cc1ccc(C(=O)/C=C/c2ccccc2)o1,inactive
14,N=c1n(Cc2ccccc2)c2ccccc2n1CC(O)c1ccco1 (stereo not given),inactive
15,Cc1ccc(C)n1-c1sccc1C(=O)O,inactive
16,Cc1occc1C(=O)Nc1sc2c(c1C(N)=O)CCC(C(C)(C)C)C2 (stereo not given),inactive
17,CCCCCCCCNc1ncnc2ccccc12,inactive
18,CCCCCCCCOc1ccc(C2OC34CCCCC3C(C#N)(C#N)C2(C#N)C(=N)O4)cc1 (stereo not given),inactive
19,CCOC(=O)c1cnc(SC)nc1Sc1ccccc1Cl,inactive
20,C=CCn1c(=N)n(CC(O)COc2ccc(OC)cc2)c2ccccc21 (stereo not given),inactive
